Screens (PubChem)
Only some compounds are listed: those with a hit (about 7.4% of all), similar ones and a draw of the others.
Rab9 prom act: Rab9 promoter activation; Huh7 Rab9 promoter-luciferase reporter, luminescence, 24 h; Potency, µM (doses to about 9.22 µM), hits mostly activators; hit rate 2.8% among 320,000; AID 485297; note: nearly all actives have a fitted effect of over 60% in size
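Promoter activation is measured as luciferase luminescence in Huh7 cells stably transfected with a Rab9 promoter–luciferase construct, following 24 h compound exposure at 37 °C and 10 min reagent incubation at ambient temperature.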
SMN2 splice up: SMN2 splice variant enhancement; HEK293 SMN2-luciferase splicing reporter, luminescence, 30-36 h; Potency, µM (titrated, usually from 46.1 µM), actives largely listed as activators; hit rate 2.8% among 210,000; note: nearly all actives have a fitted effect of over 55% in size
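HEK293 cells carry an SMN2 […]–luciferase reporter in which exon 7 inclusion puts luciferase in frame. Cells were plated 10-12 h before compound addition, then incubated 30-36 h at 37C. ONE-Glo luminescence was read; sodium butyrate at 4.5 mM final served as control.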
NPC1 promoter act: NPC1 promoter activation; Huh7 NPC1 promoter luciferase reporter, 24 h; Potency, µM (titrated, usually from 9.22 µM), actives largely listed as activators; hit rate 2.4% among 320,000; note: nearly all actives have a fitted effect of over 60% in size
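Compounds in DMSO were transferred onto Huh7 NPC1-luciferase reporter cells pre-incubated 2 h; after 24 h at 37 °C, Amplite reagent was dispensed and luminescence recorded 10 min later.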
FLuc modulator: inhibits or activates purified firefly luciferase, miR-21 counter-screen; Potency, µM (series often up to 57.5 µM), hits mostly inhibitors; hit rate 6.9% among 360,000; P08659; purified FLuc, Km substrates, luminescence inhibition; note: nearly all actives have a fitted effect of over 55% in size
Target sequence (P08659 whole entry, looked up): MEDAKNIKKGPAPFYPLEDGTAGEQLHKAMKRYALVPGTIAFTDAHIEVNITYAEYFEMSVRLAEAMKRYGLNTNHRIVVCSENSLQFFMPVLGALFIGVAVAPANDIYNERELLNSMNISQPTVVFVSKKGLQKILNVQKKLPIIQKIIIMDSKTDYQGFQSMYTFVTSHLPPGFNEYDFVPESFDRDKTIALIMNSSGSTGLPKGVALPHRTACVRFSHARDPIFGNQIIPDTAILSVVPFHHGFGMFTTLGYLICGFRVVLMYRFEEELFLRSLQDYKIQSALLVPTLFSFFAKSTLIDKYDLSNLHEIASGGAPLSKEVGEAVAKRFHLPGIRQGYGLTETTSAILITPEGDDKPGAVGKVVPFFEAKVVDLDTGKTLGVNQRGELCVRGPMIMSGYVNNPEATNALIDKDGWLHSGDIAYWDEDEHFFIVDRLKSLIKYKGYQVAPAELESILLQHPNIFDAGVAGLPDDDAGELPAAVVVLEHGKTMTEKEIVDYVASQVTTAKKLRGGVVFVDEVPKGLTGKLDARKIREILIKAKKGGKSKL
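Biochemical qHTS of compounds, final roughly 60 µM downward over six points, against 10 nM purified firefly luciferase using Km concentrations of substrates (10 uM D-luciferin, 10 uM ATP) in Tris acetate pH 7.5 buffer; luminescence output.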
ELG1 genotox: inducers of genotoxicity in HEK293T ELG1-luciferase cells. Potency, µM (doses to about 46 µM), hits mostly activators. HEK293T ELG1-luciferase reporter, luminescence, 16 h. hit rate 1.3% among 330,000; note: nearly all actives have a fitted effect of over 60% in size
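Luminescence read-out: rising ELG1-luciferase signal, reflecting elevated ELG1 protein under genetic stress, flags genotoxic compounds. Cells were treated for 16 hr at 37 °C before ONE-Glo detection.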
Large screens that a line does not name were inactive. Calls come from the whole dose curve; as a rule, active = well fitted curve in the direction sought with a large enough effect; inconclusive = small, poorly fitted or top-dose-only effect, or another doubt; inactive = no such curve, though single readings can be large; an effect the other way counts as inactive or inconclusive.

C=CCOc1c(CNc2cccc(C(=O)O)c2)cccc1OC	Rab9 prom act inconclusive, SMN2 splice up inconclusive, NPC1 promoter act inconclusive, FLuc modulator 15µM, ELG1 genotox inconclusive
O=C(NCCSCc1ccco1)Nc1ccc(Cl)cc1	SMN2 splice up inconclusive, FLuc modulator 10.7µM (no result: Rab9 prom act, NPC1 promoter act, ELG1 genotox)
O=C(Oc1ccccc1Cl)c1ccc2c(=O)n3c(nc2c1)CCC3	FLuc modulator 16.9µM, ELG1 genotox inconclusive (no result: SMN2 splice up)
Cc1[nH]c2ccccc2c1/C=C(\C#N)C(=O)NC1CC1	Rab9 prom act inconclusive, NPC1 promoter act inconclusive, FLuc modulator 16.9µM, ELG1 genotox inconclusive (no result: SMN2 splice up)
O=C(O)c1cc(NN=C2c3ccccc3-c3ccccc32)ccc1Cl	FLuc modulator inconclusive (no result: SMN2 splice up)
COc1ccc(NC(=S)Nc2ncccc2C)cc1OC	Rab9 prom act inconclusive, SMN2 splice up 35.5µM, NPC1 promoter act inconclusive, FLuc modulator inconclusive, ELG1 genotox inconclusive
CC(=O)N1CCN(C)CC1	none (no result: Rab9 prom act, NPC1 promoter act, FLuc modulator, ELG1 genotox)
COc1ccc(-c2csc(-c3cccs3)n2)c(OC)c1	Rab9 prom act 1.3µM, SMN2 splice up 11µM, NPC1 promoter act inconclusive, FLuc modulator 3.4µM, ELG1 genotox 2.1µM
COc1cc(/C=C/C(=O)Nc2ccc3nc4n(c(=O)c3c2)CCCC4)cc(OC)c1OC	none (no result: SMN2 splice up)
COc1cccc2c1CCC1=CC(=O)CC[C@@]12C	none (no result: Rab9 prom act, NPC1 promoter act, FLuc modulator, ELG1 genotox)
CCc1ccccc1-n1cnc2cc(C(=O)NC3CCCCCC3)ccc21	none (no result: Rab9 prom act, SMN2 splice up, NPC1 promoter act, ELG1 genotox)
Cc1ccc(-c2nc3ccccn3c2Nc2ccccc2C)s1	none (no result: Rab9 prom act, NPC1 promoter act, ELG1 genotox)
COc1ccccc1CNC(=O)COC(=O)c1cccnc1SCC(=O)NCc1ccccc1OC	Rab9 prom act inconclusive, FLuc modulator inconclusive
CCOc1ccc(-n2c(=O)c3c(C)c(C)sc3n(Cc3ccccc3C)c2=O)cc1	none (no result: Rab9 prom act, NPC1 promoter act, ELG1 genotox)
CCCc1nn(C)c(C(=O)Nc2cccc(CC)c2)c1Cl	Rab9 prom act inconclusive, SMN2 splice up inconclusive, NPC1 promoter act inconclusive, FLuc modulator 17µM
CCOC(=O)c1ccc(NC(=O)c2c(C)nn(-c3ccc(F)cc3)c2-n2cccc2)cc1	none (no result: Rab9 prom act, SMN2 splice up, NPC1 promoter act, ELG1 genotox)
CCCC1CC(C(=O)N[C@H](C(C)O)C2OC(SC)[C@@H](O)C(O)C2O)N(C)C1 (some centres not stated)	none (no result: Rab9 prom act, NPC1 promoter act, FLuc modulator, ELG1 genotox)
CC(=O)Nc1ccc2oc(-c3cc(F)c(F)cc3Cl)nc2c1	Rab9 prom act 0.4µM, SMN2 splice up 8.9µM, NPC1 promoter act 0.32µM, FLuc modulator 1.9µM, ELG1 genotox 1.8µM
COc1cccc(NC(=O)c2cc(-c3ccccn3)nc3ccccc23)c1	none (no result: SMN2 splice up)
CC(C)NC(=O)N1CCC2(CC1)CCN(C(=O)c1cnccn1)CC2	none (no result: Rab9 prom act, NPC1 promoter act, FLuc modulator, ELG1 genotox)
CCc1ccc(/C=C2/Sc3ccccc3N(CC(=O)NCC3CCCO3)C2=O)cc1 (configuration not stated)	FLuc modulator 19µM (no result: SMN2 splice up)
COc1ccc(Cn2c(C3CC3)nc3ccc(NC(C)=O)cc3c2=O)cc1	Rab9 prom act 1.6µM, SMN2 splice up 11µM, NPC1 promoter act 2.2µM, FLuc modulator 11µM, ELG1 genotox inconclusive
O=c1c2ccccc2nc(COc2ccccc2)n1/N=C/c1ccc(O)c(O)c1	FLuc modulator 27µM (no result: SMN2 splice up)
CCCC(=O)c1ccc(N2CCCCCC2)c(F)c1	Rab9 prom act 3.5µM, NPC1 promoter act 3.2µM, FLuc modulator 8.5µM, ELG1 genotox inconclusive
CCc1ccc(NC(=O)C(=O)NCCc2csc(-c3ccc(C(F)(F)F)cc3)n2)cc1	none (no result: Rab9 prom act, SMN2 splice up, NPC1 promoter act, ELG1 genotox)
COc1ccc(-c2noc(CN(C(=O)C(C)Oc3ccc(C)cc3)C(C)C)n2)cc1 (configuration not stated)	none (no result: Rab9 prom act, NPC1 promoter act, ELG1 genotox)
O=C(Nc1ccc(Cl)cc1)OCc1cncs1	Rab9 prom act inconclusive, NPC1 promoter act inconclusive, FLuc modulator 15µM
CC(=O)c1cc(C(=O)Nc2ccc(C(=O)O)cc2)oc1C	none
CC(C)COc1cccc(-c2cc(C(=O)Nc3ccon3)c3ccccc3n2)c1	FLuc modulator inconclusive (no result: SMN2 splice up)
O=C(c1csnn1)N1CCC2(CC1)CN(c1ccccn1)C2	none (no result: Rab9 prom act, NPC1 promoter act, FLuc modulator, ELG1 genotox)
CN(c1cccc(NC(=O)Nc2cccc(Cl)c2)c1)S(C)(=O)=O	FLuc modulator 17µM
CC(C)NC(=O)C1CCC(Cn2c(=O)c3sccc3n(CC(=O)Nc3ccccc3)c2=O)CC1 (configuration not stated)	none (no result: Rab9 prom act, SMN2 splice up, NPC1 promoter act, ELG1 genotox)
O=C(Oc1ccccc1/C=C\C(=O)c1cc2ccccc2o1)c1ccccc1	Rab9 prom act 3.16µM, SMN2 splice up inconclusive, NPC1 promoter act 3.98µM, FLuc modulator 16.9µM, ELG1 genotox inconclusive
COc1ccc(C2CC(=O)N(CC(=O)Nc3ccc(C(F)(F)F)cc3)c3ccccc3S2)cc1 (configuration not stated)	FLuc modulator 11µM (no result: Rab9 prom act, NPC1 promoter act, ELG1 genotox)
O=C(Nc1ccc(NC(=O)c2cccs2)cc1)c1ccccc1	Rab9 prom act 4µM, NPC1 promoter act inconclusive, ELG1 genotox inconclusive (no result: SMN2 splice up)
CCNC(=S)NNC(=O)c1cc(-c2cccc(C)c2)nc2ccccc12	Rab9 prom act inconclusive, SMN2 splice up inconclusive, NPC1 promoter act inconclusive, FLuc modulator 0.338µM
Cc1ccc(C(=O)Nc2ccc3c(c2)C(=O)N(CC2CCCO2)C3=O)cc1 (configuration not stated)	FLuc modulator 4.8µM (no result: SMN2 splice up)
